In this test the test system is LXRa homodimer (NR concentration 270 nM). The test is described as follows: PBM binding z-score (relative to random genomic background probes); higher = stronger binding; sequences stand for … in GC…GCGATTGACAGCGTAGAATGAAGG
Put shortly: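 Probes were double-stranded and carried 34-nt variable regions with direct-repeat seeds, single-nucleotide variants, half-site ablations and random human genomic background sequences, printed on custom Agilent 4×180K protein-binding microarrays. Arrays were incubated 1 h with ligand-free nuclear receptor dimers in PBS pH 7.4, 2% milk, 0.02% Triton X-100, 1 mM DTT, 0.2 mg/mL BSA and 0.4 mg/ml salmon testes DNA. Antibodies against each partner (one per run) detected binding, and scanned fluorescence was regression-normalized. Binding z-scores use the random background probes as reference.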
The sequence GCTAGCAGGCCATTTGAGTCACTCAATGACGGGC gave a PBM binding z-score of -0.699. Next, TAGCCTAGGTCATTCAGGGGCCAGTATAGAAAGC: 0.785; ATCTCTAGTTAAAGTTCAGTGAAAGATCGATAGA: 2.94. The figure for ATATGTAGGTTAGCTGGGTTCATTCAGACTAGGC is 2.19; for TCTATTAGTTCATTAGGGCAACCGAAACAGCGGA it is 1.56; for CCTGCTAGGTCATGGTCCGCTAATCTACAGTATG it is 0.0178.

Regarding TGTAGCAGGCCAGAGGGTCACTCAAGAGGTACGG, the PBM binding z-score is -0.568. Next, CGAACTAGGTCAGAACAAGACAGTGAAGGATGAT: -0.0962; ATCTCTAGGTAACAAGTTGAGTGAAAGAGAGGAC: 0.274. The figure for AGTCAAAGCTCAGGACGAGGTAACGTAAAGCACG is -0.393. Sequence ACTAGTTGGTCAGCTGAGGTCAGACACAATTCGG yielded a PBM binding z-score of 1.19. Next, CCTTACGGGTCACGCGGTTATAGCACGACGAGCG: 0.11; TCTTGTAGAGCAAGCAGGTTAAGAAAGCCTGAGT: -0.458.

Consider ATACCAAGGGGATCGTGAGGTCGTTGATACTAAC, for which the PBM binding z-score was determined as 0.291. The sequence AGTCAAAGTTCAGGTCGAGGTAACGTAAAGCACG displayed a PBM binding z-score of 1.87. The figure for CCAGACAGGTGAGAAGGTAACCCAGCCTCGATTA is -0.0873.

On to CCTAGCAGGCCAATCTGGGTCACTCAAGGCTTGA, for which the PBM binding z-score is -0.498. Next, TCATATAGGTACAGGTGAAAGTCGAACGATATGA: -0.0804; CAAACTAGGTCAAGGACAAAGTCGGTTTGTGCCA: 0.38. The figure for TCAAATAGGTAATACAGGTGAAAGTCGGCATCTA is 0.418; for GCTTGTAGATCGAGGTTAAGAAAGACTAAGCTAA it is -0.228; for ACTATTAGTTCAGACGAGGGCAACCGATAGGTTG it is 0.305. On to AATATTAGTTGAGACGAGGGCAACCGATAGGTTG, for which the PBM binding z-score is 0.595. The figure for GCATATAGGTAATACAAGGTGATAGTCCGATTGT is 0.0526. The figure for CCTACTGGTCCACGAAAGGTCATTGATTCAGTGA is 5.19; for GCGAGTGGGGCATCAGCAGGTTACCATAACTTAA it is -0.135. Next, AGAATGAGGTTGTTAAGATCAGGGAATTGCGGTC: -0.0695; TCCAGCAGGCCAGAGGGTCACTCAAGAGGTACGG: -0.45; GCTTGTAGATAAAGGTTAAGAAAGACTAAGCTAA: 0.00551.

CAGCCTAGGTCTGGGCCAGTATAGGAGGAACGTT came in with a PBM binding z-score of -0.89.

On to CCTAGTTGGTCGAGGTCACACACGCTATAGGTAC, for which the PBM binding z-score was 2.35. The figure for ACTCGGAGCACAAAGGTCAGAGCTACGCCAGTGA is 1.25; for TCATATAGGTAAAAGGTGAAAGTCGGTGTGGTAA it is 0.452. CCTCGGAGGCCAGAAGGTCAGAGCTGTCCGCTTT: the PBM binding z-score is -0.337.

In turn, TATACAGGGTCAAAGGCCCGAGTACGAATGTCGA registered a PBM binding z-score of 1.91. CGTCCAAGGTCAATGCTCGGTCAGTGAAAGCATT: the PBM binding z-score is 2.7. Regarding TCTATTACTTGAAGGGCAACCGACGAGTCCGTTT, the PBM binding z-score came out at 0.425. Next, CCGAGTAGTTTATGGGGCATTCAGGCAACGGTGA: -0.197.

Regarding TCGAGTAGATTAGTCGGGGCATTCAGCCAACATA, the PBM binding z-score was -0.477.

In turn, CGTCCAAGATCAGCAGGTCAGTGAAAGCGACGTG had a PBM binding z-score of 0.0834.

These data come from the supplement of paper PMC6555819.
